Laboratory results: PubChem BioAssay AID1159580 (chemical genetic matrix, 2015)
“And” between values parts separate entries of the source, which are not always exact repeats. Identical values can stand only once. Among all 5,500 compounds or so, about 2,000 (36%) were called active. About 18% were inconclusive and are not listed. Cut-off read from the data, not from the text of the source: active = normalized growth mostly below about 0.91 (no sharp cut-off); inconclusive = no clear call, values can overlap the other calls; inactive = mostly above about 0.92. Some of the results follow.

Experiment: chemical genetic growth profiling, strain panel (AID 1159580);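 note: tested at 20 µM; growth read once vehicle control cultures reached saturation at 30 °C; 1 = growth at the plate median or of vehicle wells; lower values mean less growth of the strain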
Conditions: S. cerevisiae deletion strains, growth OD
[1] = locus YHR030C, strain SLT2, stronger effect = lower value
[2] = locus YHR079C, strain IRE1, stronger effect = lower value
[3] = locus YJL095W, strain BCK1, stronger effect = lower value
[4] = locus YJR066W, strain TOR1, stronger effect = lower value
[5] = locus YLR113W, strain HOG1, stronger effect = lower value
[6] = locus YNL183C, strain NPR1, stronger effect = lower value
[7] = locus YOR231W, strain MKK1, stronger effect = lower value
[8] = locus YPL256C, strain CLN2, stronger effect = lower value

Measured: normalized growth

CCC(C)[C@H]1O[C@]2(CC[C@@H]1C)C[C@@H]1C[C@@H](C/C=C(\C)[C@@H](OC3C[C@H](OC)C(O[C@H]4C[C@H](OC)[C@@H](O)[C@H](C)O4)[C@H](C)O3)[C@@H](C)/C=C/C=C3\CO[C@@H]4[C@H](O)C(C)=C[C@@H](C(=O)O1)[C@]34O)O2 (some centres not stated)
inactive: [1] 0.995 | [2] 0.992 | [3] 0.964 | [4] 0.941 | [5] 0.993 | [6] 0.948 | [7] 1 | [8] 0.94

CCC(C)[C@H]1O[C@]2(C=C[C@@H]1C)C[C@@H]1C[C@@H](C/C=C(\C)[C@@H](OC3C[C@H](OC)C(O[C@H]4C[C@H](OC)[C@@H](O)[C@H](C)O4)[C@H](C)O3)[C@@H](C)/C=C/C=C3\CO[C@@H]4[C@H](O)C(C)=C[C@@H](C(=O)O1)[C@]34O)O2 (some centres not stated)
0.722 (active) and 0.976 (inactive): [3]
0.865 (active) and 0.98 (inactive): [1]
active: locus YAL013W, strain DEP1, stronger effect = lower value 0.804 | locus YBR009C, strain hhf1, stronger effect = lower value 0.809 | locus YBR021W, strain FUR4, stronger effect = lower value 0.838 | locus YBR023C, strain chs3, stronger effect = lower value 0.889 | locus YBR279W, strain paf1, stronger effect = lower value 0.882 | locus YCL011C, strain gbp2, stronger effect = lower value 0.817 | locus YCL016C, strain dcc1, stronger effect = lower value 0.86 | locus YCL029C, strain bik1, stronger effect = lower value 0.889 | locus YCL069W, strain vba3, stronger effect = lower value 0.898 | locus YDL035C, strain GPR1, stronger effect = lower value 0.847 | locus YDL074C, strain BRE1, stronger effect = lower value 0.669 | locus YDL134C, strain PPH21, stronger effect = lower value 0.853 | locus YDL192W, strain arf1, stronger effect = lower value 0.847 | locus YDR137W, strain rgp1, stronger effect = lower value 0.499 | locus YDR162C, strain NBP2, stronger effect = lower value 0.769 | locus YDR195W, strain ref2 1.32 [resistant] | locus YDR318W, strain mcm21, stronger effect = lower value 0.853 | locus YDR388W, stronger effect = lower value 0.857 | locus YDR502C, strain sam2, stronger effect = lower value 0.841 | locus YER016W, strain bim1, stronger effect = lower value 0.911 | locus YGL086W, strain mad1, stronger effect = lower value 0.8 | locus YGL248W, strain PDE1, stronger effect = lower value 0.797 | locus YGL253W, strain hxk2, stronger effect = lower value 0.743 | locus YHR079C, strain IRE1 (second series), stronger effect = lower value 0.87 | locus YHR129C, strain ARP1, stronger effect = lower value 0.814 | locus YHR142W, strain chs7, stronger effect = lower value 0.864 | locus YIL066C, strain RNR3, stronger effect = lower value 0.742 | locus YIR030C, strain dcg1, stronger effect = lower value 0.904 | locus YJL095W, strain BCK1 (second series), stronger effect = lower value 0.891 | locus YJL164C, strain tpk1, stronger effect = lower value 0.795 | locus YJL187C, strain SWE1 (second series), stronger effect = lower value 0.791 | locus YKR001C, strain vps1, stronger effect = lower value 0.253 | locus YLL026W, stronger effect = lower value 0.886 | locus YLR039C, strain RIC1, stronger effect = lower value 0.274 | locus YLR058C, strain SHM2, stronger effect = lower value 0.881 | locus YLR221C, strain rsa3, stronger effect = lower value 0.832 | locus YLR258W, strain gsy2, stronger effect = lower value 0.849 | locus YLR262C, strain YPT6 (second series), stronger effect = lower value 0.418 | locus YLR262C, strain YPT6, stronger effect = lower value 0.214 | locus YLR268W, strain sec22, stronger effect = lower value 0.695 | locus YLR320W, strain mms22, stronger effect = lower value 0.828 | locus YLR330W, strain CHS5, stronger effect = lower value 0.893 | locus YLR342W, strain FKS1 (second series), stronger effect = lower value 0.452 | locus YLR342W, strain FKS1, stronger effect = lower value 0.681 | locus YLR418C, strain cdc73, stronger effect = lower value 0.824 | locus YMR205C, strain PFK2, stronger effect = lower value 0.77 | locus YMR307W, strain GAS1, stronger effect = lower value 0.323 | locus YNL071W, strain lat1, stronger effect = lower value 0.824 | locus YNL153C, strain GIM3, stronger effect = lower value 0.821 | locus YNL233W, strain BNI4, stronger effect = lower value 0.849 | locus YNL307C, strain MCK1, stronger effect = lower value 0.46 | locus YOR069W, strain VPS5, stronger effect = lower value 0.92 | locus YOR070C, strain gyp1, stronger effect = lower value 0.837 | locus YOR184W, strain ser1, stronger effect = lower value 0.698 | locus YOR270C, strain vph1, stronger effect = lower value 0.59 | locus YOR290C, strain snf2, stronger effect = lower value 0.864 | locus YPL051W, strain arl3, stronger effect = lower value 0.676 | locus YPL055C, strain LGE1, stronger effect = lower value 0.627 | locus YPL106C, strain sse1, stronger effect = lower value 1.38 [resistant] | locus YPR163C, strain tif3, stronger effect = lower value 0.897 | locus YPR167C, strain met16, stronger effect = lower value 0.862 | strain wtn01, stronger effect = lower value 0.76
inactive: locus YAL021C, strain ccr4, stronger effect = lower value 0.919 | locus YAL026C, strain drs2, stronger effect = lower value 0.954 | locus YAL030W, strain snc1, stronger effect = lower value 0.984 | locus YBL061C, strain skt5, stronger effect = lower value 0.964 | locus YBR171W, strain sec66, stronger effect = lower value 1 | locus YBR229C, strain ROT2, stronger effect = lower value 0.997 | locus YBR231C, strain swc5, stronger effect = lower value 0.947 | locus YCL061C, strain MRC1, stronger effect = lower value 0.976 | locus YCR088W, strain abp1, stronger effect = lower value 0.981 | locus YDL005C, strain med2, stronger effect = lower value 0.971 | locus YDL040C, strain nat1, stronger effect = lower value 0.983 | locus YDL101C, strain DUN1, stronger effect = lower value 0.933 | locus YDL185W, strain tfp1, stronger effect = lower value 1.02 | locus YDR001C, strain nth1, stronger effect = lower value 0.996 | locus YDR069C, strain doa4, stronger effect = lower value 1.02 | locus YDR101C, strain arx1, stronger effect = lower value 0.959 | locus YDR159W, strain sac3, stronger effect = lower value 0.915 | locus YDR297W, strain sur2, stronger effect = lower value 0.989 | locus YDR334W, strain swr1, stronger effect = lower value 0.982 | locus YDR335W, strain msn5, stronger effect = lower value 0.996 | locus YDR392W, strain spt3, stronger effect = lower value 0.855 | locus YEL003W, strain gim4, stronger effect = lower value 0.928 | locus YEL037C, strain rad23, stronger effect = lower value 0.973 | locus YEL061C, strain CIN8 (second series), stronger effect = lower value 0.973 | locus YEL061C, strain CIN8, stronger effect = lower value 0.933 | locus YER015W, strain faa2, stronger effect = lower value 0.957 | locus YER110C, stronger effect = lower value 1.03 | locus YER111C, strain swi4, stronger effect = lower value 0.997 | locus YER155C, strain BEM2 (second series), stronger effect = lower value 1.07 | locus YER155C, strain BEM2, stronger effect = lower value 0.966 | locus YER167W, strain BCK2, stronger effect = lower value 0.913 | locus YFR010W, strain ubp6, stronger effect = lower value 1 | locus YGL078C, strain dbp3, stronger effect = lower value 1.01 | locus YGL167C, strain pmr1, stronger effect = lower value 1.01 | locus YGL173C, strain kem1, stronger effect = lower value 0.967 | locus YGL227W, strain vid30, stronger effect = lower value 1 | locus YGL240W, strain doc1, stronger effect = lower value 1.06 | locus YGR135W, strain pre9, stronger effect = lower value 1.03 | locus YGR252W, strain gcn5, stronger effect = lower value 0.939 | locus YHR013C, strain ard1, stronger effect = lower value 0.847 | locus YHR027C, strain rpn1, stronger effect = lower value 0.977 | [2] 0.966 | locus YHR094C, strain hxt1, stronger effect = lower value 1.01 | locus YHR200W, strain rpn10, stronger effect = lower value 1.01 | locus YIL073C, strain SPO22, stronger effect = lower value 0.817 | locus YIL125W, strain kgd1, stronger effect = lower value 0.994 | locus YJL092W, strain hpr5, stronger effect = lower value 0.967 | locus YJL115W, strain asf1, stronger effect = lower value 1 | locus YJL129C, strain trk1, stronger effect = lower value 0.955 | locus YJL134W, strain LCB3, stronger effect = lower value 1.01 | locus YJL154C, strain vps35, stronger effect = lower value 1 | locus YJL166W, strain qcr8, stronger effect = lower value 0.916 | locus YJL168C, strain set2, stronger effect = lower value 1.02 | locus YJL187C, strain SWE1, stronger effect = lower value 0.951 | locus YJR043C, strain POL32, stronger effect = lower value 0.932 | [4] 0.973 | locus YJR075W, strain HOC1, stronger effect = lower value 0.906 | locus YKL009W, strain mrt4, stronger effect = lower value 1.01 | locus YKL068W, stronger effect = lower value 0.995 | locus YKL085W, strain MDH1 (second series), stronger effect = lower value 0.981 | locus YKL085W, strain MDH1, stronger effect = lower value 0.981 | locus YKL160W, strain elf1, stronger effect = lower value 0.969 | locus YKR026C, strain gcn3, stronger effect = lower value 0.996 | locus YKR091W, strain srl3, stronger effect = lower value 0.989 | locus YLL001W, strain dnm1, stronger effect = lower value 0.983 | locus YLL041C, strain sdh2, stronger effect = lower value 0.98 | locus YLR027C, strain aat2, stronger effect = lower value 0.936 | locus YLR102C, strain apc9, stronger effect = lower value 1.02 | [5] 0.975 | locus YLR357W, strain rsc2, stronger effect = lower value 1.03 | locus YLR370C, strain arc18, stronger effect = lower value 0.985 | locus YLR371W, strain rom2, stronger effect = lower value 1.03 | locus YLR384C, strain iki3, stronger effect = lower value 1.02 | locus YML016C, strain PPZ1, stronger effect = lower value 1 | locus YML032C, strain rad52, stronger effect = lower value 0.915 | locus YML120C, strain ndi1, stronger effect = lower value 0.955 | locus YML124C, strain tub3, stronger effect = lower value 1.01 | locus YMR058W, strain fet3, stronger effect = lower value 1 | locus YMR078C, strain ctf18, stronger effect = lower value 0.98 | locus YMR125W, strain sto1, stronger effect = lower value 1.03 | locus YMR129W, stronger effect = lower value 0.996 | locus YMR223W, strain ubp8, stronger effect = lower value 0.953 | locus YMR231W, strain pep5, stronger effect = lower value 0.984 | locus YNL067W, strain RPL9B, stronger effect = lower value 0.904 | [6] 0.926 | locus YNL209W, strain ssb2, stronger effect = lower value 0.937 | locus YNL248C, strain rpa49, stronger effect = lower value 0.926 | locus YNL250W, strain rad50, stronger effect = lower value 1.02 | locus YNL271C, strain bni1, stronger effect = lower value 1.01 | locus YNL298W, strain CLA4, stronger effect = lower value 1.04 | locus YNL322C, strain KRE1 (second series), stronger effect = lower value 0.935 | locus YNR049C, strain mso1, stronger effect = lower value 0.987 | locus YNR052C, strain pop2, stronger effect = lower value 0.952 | locus YOL012C, strain htz1 0.305 | locus YOL147C, strain pex11, stronger effect = lower value 0.935 | locus YOR001W, strain rrp6, stronger effect = lower value 1 | locus YOR061W, strain CKA2, stronger effect = lower value 0.891 | locus YOR080W, strain dia2, stronger effect = lower value 0.997 | locus YOR083W, strain WHI5, stronger effect = lower value 0.901 | locus YOR106W, strain vam3, stronger effect = lower value 0.984 | locus YOR136W, strain idh2, stronger effect = lower value 0.936 | locus YOR144C, strain elg1, stronger effect = lower value 0.97 | [7] 0.945 | locus YOR265W, strain rbl2, stronger effect = lower value 0.98 | locus YOR316C, strain cot1, stronger effect = lower value 1.01 | locus YPL078C, strain atp4, stronger effect = lower value 0.982 | locus YPL240C, strain hsp82, stronger effect = lower value 0.931 | [8] 0.955 | locus YPR119W, strain clb2, stronger effect = lower value 1.02 | locus YPR141C, strain kar3, stronger effect = lower value 0.997
